Measurements taken from PubChem BioAssay (Tox21).
Inconclusive results are not listed. Activity calls are given as the source filed them. Calls follow the shape of the dose curve; as a rule, active = well fitted curve in the direction sought with a large enough effect in the repeat runs; inconclusive = weak or mixed curves; inactive = no such curve, though single readings can be large; an effect the other way counts as inactive or inconclusive.

Columns and labels:
[1] = Caspase-3/7 induction in CHO-K1 cells by small molecules, qHTS assay (AID 1346980); also: nearly all actives have a fitted effect of over 15% in size
Procedure, shortened: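 Wild-type CHO-K1 cells exposed to compounds for 17hr at 37 C, 5% CO2. Caspase-3/7 activity then measured by Caspase-Glo 3/7 luminescence after 30min at room temperature.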

[2] = Caspase-3/7 induction in HepG2 cells by small molecules, qHTS cell viability counter screen (AID 1346981); also: series mostly up to about 92 µM; nearly all actives have a fitted effect of over 30% in size
Procedure, shortened: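 Viability determined by CellTiter-Fluor fluorescence in HepG2 wells also used for the luminescent Caspase-Glo 3/7 read. Compounds were present for 16 hr at 37 C, 5% CO2 before reagent addition.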

[3] = target: Cytochrome P450 2C9 (Homo sapiens) (UniProt P11712); test: Cytochrome P450 Family 2 Subfamily C Member 9 (CYP2C9) small molecule antagonists: luciferase reporter qHTS assay (AID 1671198); also: nearly all actives have a fitted effect of over 50% in size; also: potency is read from the fitted curve at half-maximal effect
Cytochrome P450 2C9 (Homo sapiens), sequence (P11712 whole entry, looked up): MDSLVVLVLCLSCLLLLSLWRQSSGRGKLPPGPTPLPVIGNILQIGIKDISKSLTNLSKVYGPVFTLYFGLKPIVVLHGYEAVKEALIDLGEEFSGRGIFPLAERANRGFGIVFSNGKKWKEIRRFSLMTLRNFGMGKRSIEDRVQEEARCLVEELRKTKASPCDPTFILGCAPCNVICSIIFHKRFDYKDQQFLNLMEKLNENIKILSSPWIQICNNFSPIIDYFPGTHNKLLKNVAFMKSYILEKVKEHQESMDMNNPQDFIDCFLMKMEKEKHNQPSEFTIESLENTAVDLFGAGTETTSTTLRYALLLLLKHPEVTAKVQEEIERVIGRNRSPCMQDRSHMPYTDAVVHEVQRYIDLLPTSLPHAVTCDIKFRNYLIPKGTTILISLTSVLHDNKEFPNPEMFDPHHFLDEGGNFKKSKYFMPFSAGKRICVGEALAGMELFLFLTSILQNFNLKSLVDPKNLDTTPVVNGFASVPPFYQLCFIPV
Procedure, shortened: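 P450-Glo proluciferin substrate with CYP2C9 enzyme; 10 min RT preincubation, then NADPH regeneration 1 h at 37C; luciferin detection reagent 20 min RT, luminescence in relative luminescence units.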

[4] = target: Voltage-gated inwardly rectifying potassium channel KCNH2 (Homo sapiens) (UniProt Q12809); test: Human Ether-a-go-go-Related Gene (hERG) channel small molecule antagonists: fluorescence cell-based qHTS assay (AID 1671200); also: nearly all actives have a fitted effect of over 50% in size; also: potency is read from the fitted curve at half-maximal effect
Voltage-gated inwardly rectifying potassium channel KCNH2 (Homo sapiens), sequence (Q12809 whole entry, looked up): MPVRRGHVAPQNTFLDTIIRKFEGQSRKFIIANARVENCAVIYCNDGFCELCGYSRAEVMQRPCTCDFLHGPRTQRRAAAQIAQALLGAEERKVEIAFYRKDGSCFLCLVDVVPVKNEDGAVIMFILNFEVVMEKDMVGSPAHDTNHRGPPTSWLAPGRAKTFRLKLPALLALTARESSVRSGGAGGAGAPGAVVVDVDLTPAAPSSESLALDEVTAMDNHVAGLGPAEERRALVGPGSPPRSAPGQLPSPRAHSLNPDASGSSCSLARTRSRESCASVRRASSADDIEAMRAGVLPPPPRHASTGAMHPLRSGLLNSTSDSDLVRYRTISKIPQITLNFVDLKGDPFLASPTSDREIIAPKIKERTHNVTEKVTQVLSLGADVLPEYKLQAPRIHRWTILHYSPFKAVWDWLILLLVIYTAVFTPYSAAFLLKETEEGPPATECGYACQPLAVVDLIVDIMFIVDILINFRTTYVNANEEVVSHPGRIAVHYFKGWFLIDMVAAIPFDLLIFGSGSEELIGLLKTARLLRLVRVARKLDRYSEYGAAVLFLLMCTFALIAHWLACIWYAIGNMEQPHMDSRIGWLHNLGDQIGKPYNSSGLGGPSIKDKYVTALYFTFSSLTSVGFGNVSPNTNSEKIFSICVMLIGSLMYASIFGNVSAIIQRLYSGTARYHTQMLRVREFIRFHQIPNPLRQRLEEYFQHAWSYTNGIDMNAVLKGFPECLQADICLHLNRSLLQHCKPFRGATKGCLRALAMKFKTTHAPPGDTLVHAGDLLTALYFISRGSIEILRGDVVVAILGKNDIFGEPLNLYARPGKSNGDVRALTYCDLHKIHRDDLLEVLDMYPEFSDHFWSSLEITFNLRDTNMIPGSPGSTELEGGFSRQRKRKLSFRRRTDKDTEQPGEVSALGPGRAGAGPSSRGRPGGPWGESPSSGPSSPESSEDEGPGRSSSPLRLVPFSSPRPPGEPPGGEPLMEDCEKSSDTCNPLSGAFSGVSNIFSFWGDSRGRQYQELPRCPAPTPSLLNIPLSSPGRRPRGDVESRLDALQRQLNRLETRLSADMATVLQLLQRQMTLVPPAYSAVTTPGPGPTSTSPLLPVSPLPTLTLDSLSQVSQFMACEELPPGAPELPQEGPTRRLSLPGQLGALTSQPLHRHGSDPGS
Procedure, shortened: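 Fluorescence at 540 nm emission (480 nm excitation) was recorded kinetically for 2 min at 1-second intervals once the thallium-containing stimulus reached cells previously loaded with FluxOR II dye.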

[5] = target: Cytochrome P450 3A4 (Homo sapiens) (UniProt P08684); test: Cytochrome P450 Family 3 Subfamily A Member 4 (CYP3A4) small molecule antagonists: luciferase reporter qHTS assay (AID 1671201); also: series mostly up to about 120 µM; nearly all actives have a fitted effect of over 50% in size
Cytochrome P450 3A4 (Homo sapiens), sequence (P08684 whole entry, looked up): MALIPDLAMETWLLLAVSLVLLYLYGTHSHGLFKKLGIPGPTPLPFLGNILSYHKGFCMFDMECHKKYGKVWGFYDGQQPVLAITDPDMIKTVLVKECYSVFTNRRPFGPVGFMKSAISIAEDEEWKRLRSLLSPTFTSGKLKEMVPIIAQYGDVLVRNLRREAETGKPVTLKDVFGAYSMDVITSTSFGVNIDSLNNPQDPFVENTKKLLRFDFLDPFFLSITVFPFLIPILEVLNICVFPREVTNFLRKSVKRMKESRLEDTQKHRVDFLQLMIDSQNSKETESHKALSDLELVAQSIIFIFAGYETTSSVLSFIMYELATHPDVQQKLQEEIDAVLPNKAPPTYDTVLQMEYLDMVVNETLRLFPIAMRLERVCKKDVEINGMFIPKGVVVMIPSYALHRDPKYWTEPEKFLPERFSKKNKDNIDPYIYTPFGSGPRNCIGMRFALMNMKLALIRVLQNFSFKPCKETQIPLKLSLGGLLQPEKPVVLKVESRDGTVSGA
Procedure, shortened: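 qHTS, 1536-well. CYP3A4 + proluciferin substrate, cpd 10 min RT → NADPH regen 1 h RT → detection reagent 20 min → luminescence (RLU). Ketoconazole positive control.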

[6] = Caspase-3/7 induction in CHO-K1 cells by small molecules, qHTS cell viability counter screen (AID 1346979); also: nearly all actives have a fitted effect of over 35% in size; also: potency is read from the fitted curve at half-maximal effect
Procedure, shortened: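 Cytotoxicity counter screen run in parallel with the caspase-3/7 assay: CHO-K1 cells, 16hr compound treatment at 37C, then CellTiter-Fluor for 1hr before fluorescence reading.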

[7] = target: Nuclear receptor subfamily 1 group I member 2 (Homo sapiens) (UniProt O75469); test: Human pregnane X receptor (PXR) small molecule agonists, qHTS assay (AID 1346982); also: nearly all actives have a fitted effect of over 35% in size; also: potency is read from the fitted curve at half-maximal effect
Nuclear receptor subfamily 1 group I member 2 (Homo sapiens), sequence (O75469 whole entry, looked up): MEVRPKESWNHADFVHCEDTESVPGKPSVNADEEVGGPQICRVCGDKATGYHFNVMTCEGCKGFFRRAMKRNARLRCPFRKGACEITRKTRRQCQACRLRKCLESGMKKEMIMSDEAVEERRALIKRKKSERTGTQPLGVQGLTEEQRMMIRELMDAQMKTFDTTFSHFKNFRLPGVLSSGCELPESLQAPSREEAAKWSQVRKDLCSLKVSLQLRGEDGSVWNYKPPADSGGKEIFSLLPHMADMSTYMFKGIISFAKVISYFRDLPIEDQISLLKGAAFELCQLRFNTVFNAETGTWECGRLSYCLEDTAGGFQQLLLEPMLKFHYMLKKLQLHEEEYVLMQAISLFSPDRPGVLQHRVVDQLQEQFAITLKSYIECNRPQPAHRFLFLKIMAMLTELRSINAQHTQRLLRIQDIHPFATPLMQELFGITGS
Procedure, shortened: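 Compound-induced hPXR transactivation of a CYP3A4 luciferase reporter was scored in HepG2 PXR-Luc cells over 24 hr at 37 C, 5% CO2, by luminescence.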

[8] = target: Nuclear receptor subfamily 1 group I member 2 (Homo sapiens) (UniProt O75469); test: CYP3A4 induction through human pregnane X receptor (PXR) by small molecules, qHTS assay (AID 1346984); also: nearly all actives have a fitted effect of over 40% in size
Procedure, shortened: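 Readings come from a luciferase reporter: DPX-2 cells, which are HepG2 cotransfected with PXR and a CYP3A4-promoter construct, were exposed to test compounds for 24 h at 37C before One-Glo detection.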

[9] = target: Cytochrome P450 2D6 (Homo sapiens) (UniProt P10635); test: Cytochrome P450 Family 2 Subfamily D Member 6 (CYP2D6) small molecule antagonists: luciferase reporter qHTS assay (AID 1671196); also: nearly all actives have a fitted effect of over 50% in size; also: potency is read from the fitted curve at half-maximal effect
Cytochrome P450 2D6 (Homo sapiens), sequence (P10635 whole entry, looked up): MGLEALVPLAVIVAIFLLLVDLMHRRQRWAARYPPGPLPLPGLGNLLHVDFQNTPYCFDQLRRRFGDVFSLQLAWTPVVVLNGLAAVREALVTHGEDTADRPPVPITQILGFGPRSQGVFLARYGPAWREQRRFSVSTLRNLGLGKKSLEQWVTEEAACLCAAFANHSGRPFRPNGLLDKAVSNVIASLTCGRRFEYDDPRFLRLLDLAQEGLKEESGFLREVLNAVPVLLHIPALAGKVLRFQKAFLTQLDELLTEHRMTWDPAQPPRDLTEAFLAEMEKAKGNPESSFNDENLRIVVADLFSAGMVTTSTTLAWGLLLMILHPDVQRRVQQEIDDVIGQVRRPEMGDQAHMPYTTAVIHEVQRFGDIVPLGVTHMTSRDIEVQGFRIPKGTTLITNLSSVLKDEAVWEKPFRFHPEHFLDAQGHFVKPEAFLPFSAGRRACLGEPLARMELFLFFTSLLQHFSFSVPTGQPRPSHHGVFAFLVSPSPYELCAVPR
Procedure, shortened: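 Each well received CYP2D6 with its proluciferin substrate and chemical, sat 10 min, then got NADPH regeneration solution for 1 h at room temperature. Luminescence in RLU served as the activity measure.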

[10] = target: Cytochrome P450 2C19 (Homo sapiens) (UniProt P33261); test: Cytochrome P450 Family 2 Subfamily C Member 19 (CYP2C19) small molecule antagonists: luciferase reporter qHTS assay (AID 1671197); also: nearly all actives have a fitted effect of over 65% in size; also: potency is read from the fitted curve at half-maximal effect
Cytochrome P450 2C19 (Homo sapiens), sequence (P33261 whole entry, looked up): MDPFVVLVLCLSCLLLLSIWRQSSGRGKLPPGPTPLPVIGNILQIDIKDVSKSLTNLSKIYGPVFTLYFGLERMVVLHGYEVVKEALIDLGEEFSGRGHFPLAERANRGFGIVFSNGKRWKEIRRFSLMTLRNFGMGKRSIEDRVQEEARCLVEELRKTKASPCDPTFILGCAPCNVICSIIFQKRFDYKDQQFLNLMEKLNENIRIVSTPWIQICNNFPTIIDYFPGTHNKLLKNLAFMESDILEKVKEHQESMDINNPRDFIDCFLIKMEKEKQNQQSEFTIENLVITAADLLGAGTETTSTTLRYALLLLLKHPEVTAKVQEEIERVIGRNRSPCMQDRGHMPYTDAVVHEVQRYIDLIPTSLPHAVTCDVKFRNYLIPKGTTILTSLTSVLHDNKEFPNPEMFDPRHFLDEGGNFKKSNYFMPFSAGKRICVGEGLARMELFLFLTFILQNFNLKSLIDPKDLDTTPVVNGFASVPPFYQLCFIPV
Procedure, shortened: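 Inhibition of CYP2C19 was scored from loss of luminescence in a P450-Glo proluciferin substrate assay, NADPH-started and run 1 h at 37C, with ketoconazole as positive control.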

[11] = target: Nuclear receptor subfamily 1 group I member 2 (Rattus norvegicus) (UniProt Q9R1A7); test: Rat pregnane X receptor (rPXR) activation by small molecules, qHTS assay (AID 1346983); settings: rPXR luciferase reporter cells, One-Glo luminescence, 24 h; max activation: stronger effect = higher value; also: nearly all actives have a fitted effect of over 20% in size; also: potency is read from the fitted curve at half-maximal effect
Nuclear receptor subfamily 1 group I member 2 (Rattus norvegicus), sequence (Q9R1A7 whole entry, looked up): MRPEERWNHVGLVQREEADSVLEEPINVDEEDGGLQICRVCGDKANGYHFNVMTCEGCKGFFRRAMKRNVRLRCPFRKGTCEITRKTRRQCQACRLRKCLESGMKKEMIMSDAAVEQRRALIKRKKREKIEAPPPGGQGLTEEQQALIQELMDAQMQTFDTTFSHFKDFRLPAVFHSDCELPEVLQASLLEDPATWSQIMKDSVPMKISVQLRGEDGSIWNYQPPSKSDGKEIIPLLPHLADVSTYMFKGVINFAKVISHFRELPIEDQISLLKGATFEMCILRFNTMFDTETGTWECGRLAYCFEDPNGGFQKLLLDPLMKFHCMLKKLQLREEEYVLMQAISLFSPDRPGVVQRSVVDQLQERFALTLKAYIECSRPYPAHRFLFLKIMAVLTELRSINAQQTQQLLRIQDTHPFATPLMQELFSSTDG
Procedure, shortened: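 Cell-based rPXR activation assay: rPXR cells, 2,000 per well, rested 5hr at 37 C, then exposed to compounds in DMSO for 24 hr at 37 C. Luciferase activity read by One-Glo luminescence after 30 min at room temperature.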

[12] = target: Cytochrome P450 1A2 (Homo sapiens) (UniProt P05177); test: Cytochrome P450 Family 1 Subfamily A Member 2 (CYP1A2) small molecule antagonists: luciferase reporter qHTS assay (AID 1671199); also: nearly all actives have a fitted effect of over 50% in size; also: potency is read from the fitted curve at half-maximal effect
Cytochrome P450 1A2 (Homo sapiens), sequence (P05177 whole entry, looked up): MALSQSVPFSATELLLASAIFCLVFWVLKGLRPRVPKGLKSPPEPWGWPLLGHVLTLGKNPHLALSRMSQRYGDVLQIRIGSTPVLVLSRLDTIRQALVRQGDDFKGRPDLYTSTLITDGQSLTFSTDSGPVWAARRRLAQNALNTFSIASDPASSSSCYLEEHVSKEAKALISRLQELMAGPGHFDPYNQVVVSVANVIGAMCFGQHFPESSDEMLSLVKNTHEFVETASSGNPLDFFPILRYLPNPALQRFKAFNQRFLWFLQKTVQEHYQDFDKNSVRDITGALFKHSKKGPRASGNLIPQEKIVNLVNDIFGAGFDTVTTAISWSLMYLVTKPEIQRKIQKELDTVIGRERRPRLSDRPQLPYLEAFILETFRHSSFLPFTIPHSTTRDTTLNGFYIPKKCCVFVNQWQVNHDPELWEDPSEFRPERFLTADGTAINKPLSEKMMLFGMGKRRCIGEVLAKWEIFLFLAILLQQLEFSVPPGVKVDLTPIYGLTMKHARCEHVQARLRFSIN
Procedure, shortened: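 Enzymatic CYP1A2 assay, human, luminescent: 10 min compound–enzyme–substrate preincubation, 1 h NADPH-dependent turnover, 20 min detection step, room temperature throughout. Reduced light indicates lower CYP1A2 activity.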

[13] = target: Nuclear receptor subfamily 1 group I member 2 (Homo sapiens) (UniProt O75469); test: Human pregnane X receptor (PXR) activation by small molecules, qHTS assay (AID 1346985); also: nearly all actives have a fitted effect of over 40% in size
Procedure, shortened: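 DPX-2 cells (HepG2 co-transfected with a PXR response element and a CYP3A4-promoter luciferase construct) were seeded at 2,000 per well, rested 5 hr at 37C, then exposed to DMSO-dissolved compounds for 24 hr. Activation was read as luciferase luminescence.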
% is scaled to controls: 0 for no effect and ±100 for the full control effect.

CCCS(=O)c1ccc2nc(NC(=O)OC)[nH]c2c1 (centres undefined)
inactive: outcome [1] | Potency [2] | Potency [3] | Potency [4] | Potency [5]

CCCCC(=O)O[C@]1(C(=O)CO)[C@H](C)C[C@H]2[C@@H]3CCC4=CC(=O)C=C[C@]4(C)[C@@]3(F)[C@@H](O)C[C@@]21C
active: Potency [3] 17.4 µM
inactive: Potency [6] | outcome [1] | Potency [2] | Potency [7] | Potency [8] | Potency [4]

O=C(CCCl)NCc1ccccc1
inactive: Potency [6] | outcome [1] | Potency [2] | Potency [7] | Potency [9] | Potency [10] | Potency [3] | Potency [4] | Potency [5]

COc1ccc2nc(NC(=O)Nc3ccccc3)sc2c1
active: Potency [7] 1.88 µM | Potency [11] 0.199 µM | Potency [10] 21.9 µM | Potency [3] 15.5 µM | Potency [12] 12.3 µM
inactive: outcome [1] | Potency [9] | Potency [4] | Potency [5]

O=C1CCCCC1C1CCCCC1 (centres undefined)
inactive: Potency [6] | outcome [1] | Potency [7] | Potency [9] | Potency [10] | Potency [3] | Potency [12] | Potency [4] | Potency [5]

Cc1ccccc1C(=O)Nc1ccc(C(=O)N2CCCC(O)c3cc(Cl)ccc32)c(C)c1 (centres undefined)
inactive: outcome [1] | Potency [2] | Potency [7] | Potency [10] | Potency [12] | Potency [4]
active: Potency [3] 15.5 µM

FC(F)(F)c1ccccc1
inactive: Potency [6] | outcome [1] | Potency [2] | Potency [7] | Potency [9] | Potency [10] | Potency [3] | Potency [12] | Potency [4] | Potency [5]

CCOc1ccc(NC(N)=O)cc1
inactive: outcome [1] | Potency [7] | Potency [9] | Potency [10] | Potency [4] | Potency [5]

CCCCN1C[C@H](O)[C@@H](O)[C@H](O)[C@H]1CO
inactive: Potency [6] | outcome [1] | Potency [2] | Potency [7] | max activation [11] -1.78% | Potency [8] | Potency [13] | Potency [9] | Potency [3] | Potency [4] | Potency [5]

COC(=O)C(C)O (centres undefined)
inactive: Potency [6] | outcome [1] | Potency [2] | Potency [7] | Potency [9] | Potency [10] | Potency [3] | Potency [4] | Potency [5]

Cc1c(C(=O)NCCO)[n+](=O)c2ccccc2n1[O-]
inactive: Potency [6] | outcome [1] | Potency [2] | Potency [7] | max activation [11] -3.05% | Potency [8] | Potency [13] | Potency [10] | Potency [3] | Potency [4] | Potency [5]

C=Cc1ccccc1
inactive: Potency [6] | outcome [1] | Potency [2] | Potency [7] | Potency [9] | Potency [10] | Potency [3] | Potency [4] | Potency [5]

CCN(CCCc1ccccc1)CCCc1ccccc1
active: Potency [9] 0.871 µM | Potency [10] 6.92 µM | Potency [12] 7.23 µM
inactive: Potency [6] | outcome [1] | Potency [2] | max activation [11] -0.276% | Potency [8] | Potency [13] | Potency [3] | Potency [5]

O=C(Cl)c1cccc([N+](=O)[O-])c1
active: Potency [12] 34.6 µM
inactive: outcome [1] | Potency [2] | Potency [7] | Potency [9] | Potency [3] | Potency [4] | Potency [5]

CN(C)C(=O)NC1(c2ccccc2)CCN(CCC[C@]2(c3ccc(Cl)c(Cl)c3)CCCN(C(=O)c3ccccc3)C2)CC1
inactive: caspase-3/7 activation [1] -0.059% [at 19 µM] | activation [7] -0.297% [at 19 µM] | Potency [12]
active: Potency [9] 3.79 µM | Potency [4] 2.08 µM

C=CCCC=C
inactive: Potency [6] | outcome [1] | Potency [2] | Potency [7] | Potency [10] | Potency [3] | Potency [4] | Potency [5]

CC(C)CC(=O)OCc1ccccc1
inactive: Potency [6] | outcome [1] | Potency [2] | Potency [10] | Potency [3] | Potency [12] | Potency [4] | Potency [5]

CC(C)c1ccccc1
inactive: Potency [6] | outcome [1] | Potency [2] | Potency [7] | Potency [10] | Potency [3] | Potency [12] | Potency [4] | Potency [5]

CCN(O)CC
inactive: outcome [1] | Potency [2] | Potency [9] | Potency [10] | Potency [4] | Potency [5]
active: Potency [6] 26.7 µM | Potency [7] 59.8 µM
